Measurements as given in PubChem BioAssay (Tox21).
Several values for one entry are separate records, joined by “and”; a condition that tells them apart may be missing. Equal entries are not always repeated. Inconclusive results are not listed. Where a structure was tested more than once in an assay, its records may differ in their call. Activity calls are given as the source filed them. Unless noted, the call rests on the fitted dose curve.

Legend:
[1] = Nuclear factor erythroid 2-related factor 2/antioxidant responsive element (Nrf2/ARE) small molecule agonists: qHTS cell viability counter screen in human keratinocytes (AID 1919968; active means well fitted curve in the direction sought with a large enough effect in the repeat runs; an effect the other way counts as inactive or inconclusive; further: nearly all actives have a fitted effect of over 55% in size; further: potency means the concentration at half of the fitted maximal effect)
In short: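 Viability counter-screen: KeratinoSens reporter cells, DMSO-delivered compounds, 23 h at 37 C, CellTiter-Fluor fluorescence.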

[2] = Nuclear factor erythroid 2-related factor 2/antioxidant responsive element (Nrf2/ARE) small molecule agonists: luciferase reporter gene qHTS assay in human keratinocytes (AID 1919969); further: nearly all actives have a fitted effect of over 35% in size
[3] = biological target: Gonadotropin-releasing hormone receptor (Homo sapiens) (UniProt P30968); assay: Human gonadotropin-releasing hormone receptor (GnRHR) small molecule agonists, calcium flux assay in GnRHR-HEK293 cells (AID 1920063); further: nearly all actives have a fitted effect of over 35% in size; further: potency means the concentration at half of the fitted maximal effect
In short: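 Tox21-format agonist screen using human GnRHR-expressing HEK293 cells and a fluorescent calcium dye; kinetic 3-min fluorescence reading after compound addition, 15-point concentration series run in triplicate.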

[4] = biological target: KiSS-1 receptor (Homo sapiens) (UniProt Q969F8); assay: Human kisspeptin (KISS1R) small molecule agonists, calcium flux assay in KISS1R-HEK293 cells (AID 1920064; active means well fitted curve in the direction sought with a large enough effect in the repeat runs; an effect the other way counts as inactive or inconclusive; further: potency means the concentration at half of the fitted maximal effect)
In short: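 Intracellular calcium mobilization in KISS1R-HEK293 cells was recorded by fluorescence (Ex/Em 480/540) for 3 min following compound addition to cells pre-loaded 1 h with calcium dye.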

[5] = p53 small molecule agonists, cell-based qHTS assay with human liver microsomes (AID 1963577)
In short: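 Fluorescence of the beta-lactamase reporter in p53RE-bla cells, detected with LiveBLAzer substrate (2 h, room temperature, dark), served as the read-out after 16 h compound exposure at 37 C with human liver microsomes and NADPH, each 0.5 mg/mL final.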

[6] = p53 small molecule agonists, cell-based qHTS assay with rat liver microsomes (AID 1963578)
In short: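 Cells carrying a p53 response element–beta-lactamase reporter were plated and rested 5 h, then dosed with compound in DMSO plus rat liver microsomes and NADPH, each at 0.5 mg/mL final. After 16 h at 37 C, LiveBLAzer substrate was added for 2 h.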

[7] = p53 small molecule agonists, cell-based qHTS assay with human liver microsomes: qHTS cell viability counter screen (AID 1963579); further: nearly all actives have a fitted effect of over 45% in size
In short: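 Cytotoxicity counter screen: p53RE-bla, 4,000 cells/well; 5 h settle, 37 C/5% CO2; cpd + HLM 0.5 mg/mL + NADPH 0.5 mg/mL (final); 16 h, 37 C; CellTiter-Glo, 30 min RT, luminescence.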

[8] = p53 small molecule agonists, cell-based qHTS assay with rat liver microsomes: qHTS cell viability counter screen (AID 1963580); further: nearly all actives have a fitted effect of over 45% in size
In short: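 p53RE-bla HCT-116 cells (4,000/well) rested 5 h at 37 C, then given Tox21 compounds in DMSO with rat liver microsomes (0.5 mg/mL final) plus NADPH (0.5 mg/mL final) for 16 h at 37 C. Viability read by CellTiter-Glo luminescence after 30 min at room temperature.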

[9] = p53 small molecule agonists, cell-based qHTS assay: qHTS cell viability counter screen (AID 1963581); further: nearly all actives have a fitted effect of over 45% in size
In short: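 Compounds are pinned onto HCT-116 p53RE-bla cells and left 16 h at 37 C. Following the reporter FRET read, ATP is quantified by CellTiter-Glo luminescence after 30 min at room temperature.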

[10] = p53 small molecule agonists, cell-based qHTS assay (AID 1963582; active means well fitted activation curve with a large enough effect in the signal ratio in the repeat runs, not every such curve was filed as active; the % refers to the signal ratio)
In short: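 Agonist activity was scored from beta-lactamase FRET fluorescence in p53RE-bla cells treated 16 h at 37 C with compounds in DMSO, substrate incubation being 2 h at room temperature.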

[11] = biological target: 5-hydroxytryptamine receptor 2A (Homo sapiens) (UniProt P28223); assay: 5-hydroxytryptamine receptor 2A (HTR2A) small molecule antagonists, cell-based qHTS assay (AID 1963586); further: nearly all actives have a fitted effect of over 45% in size
In short: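 Antagonist-mode intracellular calcium assay: DOI (4 nM) added after 5 min compound pre-incubation at room temperature to dye-loaded HTR2A-CHO cells. Fluorescence followed for 3 min, sampled every second.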

[12] = biological target: 5-hydroxytryptamine receptor 2A (Homo sapiens) (UniProt P28223); assay: 5-hydroxytryptamine receptor 2A (HTR2A) small molecule agonists, cell-based qHTS assay (AID 1963587); further: nearly all actives have a fitted effect of over 30% in size; further: potency means the concentration at half of the fitted maximal effect
In short: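 HTR2A-CHO cells, plated 18 h at 37 C/5% CO2, dye-loaded 1 h at 37 C; compounds in DMSO added by pin tool (agonist mode). Intracellular calcium flux read as kinetic fluorescence on FDSS over 2 min at 1 s intervals.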

[13] = biological target: Muscarinic acetylcholine receptor M1 (Homo sapiens) (UniProt P11229); assay: Cholinergic receptor muscarinic 1 (CHRM1) small molecule antagonists, cell-based qHTS assay (AID 1963588); further: nearly all actives have a fitted effect of over 40% in size
In short: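 CHRM1-CHO calcium-flux assay, antagonist mode. Cells were seeded 18 h, dye-loaded 1 h at 37 C and given compound for 5 min at RT, then acetylcholine was added at 50nM. FDSS fluorescence was read 3 min; 15 concentrations, three runs.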

[14] = biological target: Muscarinic acetylcholine receptor M1 (Homo sapiens) (UniProt P11229); assay: Cholinergic receptor muscarinic 1 (CHRM1) small molecule agonists, cell-based qHTS assay (AID 1963589); further: nearly all actives have a fitted effect of over 35% in size; further: potency means the concentration at half of the fitted maximal effect
In short: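 Stable CHRM1-CHO cells (human receptor) were incubated 18 h, dye-loaded for 1 h at 37 C and exposed to test compounds for agonist activity, with calcium-dependent fluorescence followed kinetically.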

[15] = cAMP Responsive Elements (CRE) small molecule agonists, cell-based qHTS assay (AID 1963590)
In short: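 FRET-based beta-lactamase readout (LiveBLAzer B/G, 2 h RT) quantified CRE activation in HEK 293T CRE-bla cells after 3 h treatment with DMSO-dissolved compounds.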

[16] = cAMP Responsive Elements (CRE) small molecule antagonists, cell-based qHTS assay (AID 1963591; active means well fitted inhibition curve with a large enough effect in the signal ratio in the repeat runs, not every such curve was filed as active; the % refers to the signal ratio)
In short: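 qHTS in CRE-bla HEK 293T cells: compound in DMSO, then 0.25 uM NKH477 (final), 3 h at 37 °C/5% CO2; beta-lactamase FRET read-out after 2 h substrate incubation.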

[17] = biological target: Beta-2 adrenergic receptor (Homo sapiens) (UniProt P07550); assay: Adrenergic beta2 receptor (ADRB2) small molecule antagonists, cell-based qHTS assay (AID 1963592); further: nearly all actives have a fitted effect of over 50% in size; further: potency means the concentration at half of the fitted maximal effect; on activity change, negative = inhibition: series mostly up to about 92 µM
In short: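 Cells (CHO, stable ADRB2 overexpression) incubated 18-20hr at 37C; compounds added from DMSO; agonist mix (1nM isoproterenol, 100uM IBMX, 25uM Ro-20-1724) added; 0.5hr RT; d2-cAMP and anti-cAMP-cryptate added; 1hr RT; 665/615 nm read.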

[18] = biological target: D(2) dopamine receptor (Homo sapiens) (UniProt P14416); assay: Dopamine D2 receptor (DRD2) small molecule agonists, cell-based qHTS assay (AID 1963594); further: nearly all actives have a fitted effect of over 35% in size; further: potency means the concentration at half of the fitted maximal effect
In short: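 HEK293 cells stably expressing DRD2 were cultured 24 h at 37 C, then given Ro20-1724 (0.1 mM final) and compounds for 10 min at room temperature. NKH477 (200nM) was then added for 30 min. cAMP was read by HTRF.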

[19] = biological target: D(2) dopamine receptor (Homo sapiens) (UniProt P14416); assay: Dopamine D2 receptor (DRD2) small molecule antagonists, cell-based qHTS assay (AID 1963595; active means well fitted inhibition curve with a large enough effect in the signal ratio in the repeat runs, with a control signal flat; the % refers to the signal ratio)
In short: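 Antagonist mode in DRD2-HEK293 cells: after compound addition with 0.1 mM Ro20-1724, cells received quinpirole (12 nM) and NKH477 (200 nM) for 30 min at room temperature; HTRF cAMP read after 1 h detection.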

[20] = biological target: Beta-2 adrenergic receptor (Homo sapiens) (UniProt P07550); assay: Adrenergic beta2 receptor (ADRB2) small molecule agonists, cell-based qHTS assay (AID 1963593);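 further: CHO cells stably overexpressing human ADRB2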
In short: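 CHO cells stably over-expressing ADRB2 were plated overnight at 37C, then dosed with compounds plus a stimulation mix containing 100uM IBMX and 25uM Ro-20-1724 for 0.5hr at room temperature. cAMP was measured by HTRF competition, 1hr.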
On the % scale 0 is the no-effect control and ±100 the full control effect.

Sequence of KiSS-1 receptor (Homo sapiens) (Q969F8 whole entry, looked up): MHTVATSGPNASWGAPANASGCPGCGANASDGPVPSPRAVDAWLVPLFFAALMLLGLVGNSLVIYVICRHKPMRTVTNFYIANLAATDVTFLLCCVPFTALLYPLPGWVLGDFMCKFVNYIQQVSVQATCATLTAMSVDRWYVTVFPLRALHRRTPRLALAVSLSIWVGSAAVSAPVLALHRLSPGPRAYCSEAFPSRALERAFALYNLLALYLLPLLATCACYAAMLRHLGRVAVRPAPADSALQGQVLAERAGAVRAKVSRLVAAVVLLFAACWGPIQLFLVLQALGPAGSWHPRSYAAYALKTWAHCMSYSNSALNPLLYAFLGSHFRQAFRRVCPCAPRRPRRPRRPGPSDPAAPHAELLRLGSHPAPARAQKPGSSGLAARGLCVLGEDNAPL
Sequence of Beta-2 adrenergic receptor (Homo sapiens) (P07550 whole entry, looked up): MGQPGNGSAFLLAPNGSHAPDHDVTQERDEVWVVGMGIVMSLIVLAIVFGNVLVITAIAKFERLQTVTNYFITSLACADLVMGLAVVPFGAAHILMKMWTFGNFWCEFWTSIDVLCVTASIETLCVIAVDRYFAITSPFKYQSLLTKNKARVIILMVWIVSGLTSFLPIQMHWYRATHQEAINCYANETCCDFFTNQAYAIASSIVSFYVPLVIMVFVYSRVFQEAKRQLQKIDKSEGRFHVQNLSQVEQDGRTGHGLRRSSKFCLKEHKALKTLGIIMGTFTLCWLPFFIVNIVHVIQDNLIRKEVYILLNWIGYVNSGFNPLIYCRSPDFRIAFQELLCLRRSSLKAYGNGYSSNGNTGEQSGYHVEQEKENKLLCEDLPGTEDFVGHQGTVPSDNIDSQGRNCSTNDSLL
Sequence of 5-hydroxytryptamine receptor 2A (Homo sapiens) (P28223 whole entry, looked up): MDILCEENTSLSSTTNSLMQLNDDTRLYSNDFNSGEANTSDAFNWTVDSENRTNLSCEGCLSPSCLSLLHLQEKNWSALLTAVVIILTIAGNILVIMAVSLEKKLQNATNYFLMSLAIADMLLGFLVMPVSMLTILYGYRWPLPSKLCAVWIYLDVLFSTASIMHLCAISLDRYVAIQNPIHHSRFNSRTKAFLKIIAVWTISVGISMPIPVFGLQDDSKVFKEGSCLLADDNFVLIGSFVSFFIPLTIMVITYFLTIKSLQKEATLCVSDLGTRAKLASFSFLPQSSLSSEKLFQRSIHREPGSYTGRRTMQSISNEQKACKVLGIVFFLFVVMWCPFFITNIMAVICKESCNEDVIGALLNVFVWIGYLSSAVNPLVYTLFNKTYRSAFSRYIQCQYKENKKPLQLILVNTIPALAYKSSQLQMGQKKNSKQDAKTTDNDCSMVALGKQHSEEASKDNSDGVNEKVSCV
Sequence of Gonadotropin-releasing hormone receptor (Homo sapiens) (P30968 whole entry, looked up): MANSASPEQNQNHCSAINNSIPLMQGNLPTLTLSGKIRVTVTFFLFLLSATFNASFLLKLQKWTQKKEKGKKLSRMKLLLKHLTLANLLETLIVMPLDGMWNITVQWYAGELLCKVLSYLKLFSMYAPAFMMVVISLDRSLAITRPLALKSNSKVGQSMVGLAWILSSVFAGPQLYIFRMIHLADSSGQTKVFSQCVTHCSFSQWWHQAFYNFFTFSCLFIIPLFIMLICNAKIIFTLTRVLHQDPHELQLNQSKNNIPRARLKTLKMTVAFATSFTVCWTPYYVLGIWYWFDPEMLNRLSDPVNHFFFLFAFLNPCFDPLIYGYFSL
Sequence of D(2) dopamine receptor (Homo sapiens) (P14416 whole entry, looked up): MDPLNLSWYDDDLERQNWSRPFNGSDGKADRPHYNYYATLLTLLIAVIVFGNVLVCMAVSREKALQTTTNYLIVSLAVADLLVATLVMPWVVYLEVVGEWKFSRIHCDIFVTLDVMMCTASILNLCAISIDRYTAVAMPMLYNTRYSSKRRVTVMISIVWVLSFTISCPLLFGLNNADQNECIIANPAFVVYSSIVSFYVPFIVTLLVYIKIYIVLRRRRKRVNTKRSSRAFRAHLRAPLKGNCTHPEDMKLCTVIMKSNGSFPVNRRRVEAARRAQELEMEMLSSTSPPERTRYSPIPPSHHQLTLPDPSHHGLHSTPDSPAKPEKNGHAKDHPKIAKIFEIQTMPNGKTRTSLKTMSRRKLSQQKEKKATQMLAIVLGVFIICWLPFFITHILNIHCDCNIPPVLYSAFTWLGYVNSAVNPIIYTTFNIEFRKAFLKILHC
Sequence of Muscarinic acetylcholine receptor M1 (Homo sapiens) (P11229 whole entry, looked up): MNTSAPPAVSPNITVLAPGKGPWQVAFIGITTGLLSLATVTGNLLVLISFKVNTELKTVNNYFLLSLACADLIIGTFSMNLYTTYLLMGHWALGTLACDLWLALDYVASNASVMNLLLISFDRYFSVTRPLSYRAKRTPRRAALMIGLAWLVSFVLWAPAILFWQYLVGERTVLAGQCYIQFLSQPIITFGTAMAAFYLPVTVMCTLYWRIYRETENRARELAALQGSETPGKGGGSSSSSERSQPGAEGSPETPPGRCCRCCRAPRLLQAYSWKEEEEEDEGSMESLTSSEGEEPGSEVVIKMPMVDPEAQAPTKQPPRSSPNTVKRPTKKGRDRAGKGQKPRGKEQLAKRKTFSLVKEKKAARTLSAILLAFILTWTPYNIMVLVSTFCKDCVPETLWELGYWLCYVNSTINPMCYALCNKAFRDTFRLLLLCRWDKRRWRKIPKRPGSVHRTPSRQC

CCCCCCCCCCCCCCCC(=O)OC
inactive: activity change, negative = cytotoxicity [1] 3.99% [at 19 µM] | activity, positive = activation [2] 0.79% [at 19 µM] | activity change [3] 0.561% [at 11.8 µM, stronger effect = higher value] | activation [4] -2.17% [at 15.8 µM] | activation [5] 0.811% [at 13.5 µM] | activation [6] 0.588% [at 13.6 µM] | activity change, negative = cytotoxicity [7] -1.62% [at 13.5 µM] | activity change, negative = cytotoxicity [8] -0.0573% [at 13.5 µM] | activity change, negative = cytotoxicity [9] 2.56% [at 13.5 µM] | activation [10] -4.84% [at 13.5 µM] | activity, negative = inhibition [11] -2.95% [at 12.7 µM] | activation [12] -0.493% [at 15.9 µM] | activity, negative = inhibition [13] -19.7% [at 12.6 µM] | activation [14] -0.393% [at 15.8 µM] | activation [15] -0.453% [at 19 µM] | activity change, negative = inhibition [16] -6.58% [at 18.9 µM] | activity change, negative = inhibition [17] 5.87% [at 19 µM] | activation [18] 0.309% [at 19 µM]

Cc1ccc(C=O)cc1
inactive: Potency [1] | Potency [2] | Potency [3] | Potency [4] | Potency [5] | Potency [6] | Potency [7] | Potency [8] | Potency [9] | Potency [10] | Potency [11] | Potency [12] | Potency [13] | Potency [14] | Potency [15] | Potency [16] | Potency [17] | Potency [18] | Potency [19]

Nc1c(S(=O)(=O)O)cc(Br)c2c1C(=O)c1ccccc1C2=O
inactive and 30.6 µM (active): Potency [1]
inactive: Potency [2] | Potency [3] | Potency [4] | Potency [7] | Potency [9] | Potency [12] | Potency [13] | Potency [14] | Potency [15] | Potency [16] | Potency [17] | Potency [18] | Potency [19]

O=c1[nH]cnc2c1ncn2[C@@H]1O[C@H](CO)[C@@H](O)[C@H]1O
inactive: Potency [1] | Potency [2] | Potency [3] | Potency [4] | Potency [5] | Potency [6] | Potency [7] | Potency [8] | Potency [9] | Potency [10] | Potency [11] | Potency [12] | Potency [13] | Potency [14] | Potency [15] | Potency [16] | Potency [17] | Potency [20] | Potency [18] | Potency [19]

Nc1nc(N)nc(-c2ccccc2)n1
inactive: Potency [1] | Potency [2] | Potency [3] | Potency [4] | Potency [8] | Potency [9] | Potency [11] | Potency [12] | Potency [13] | Potency [14] | Potency [15] | Potency [16] | Potency [17] | Potency [19]

O=S1(=O)OC(c2ccc(O)cc2)(c2ccc(O)cc2)c2ccccc21
active: Potency [1] 24.3 µM
inactive: Potency [2] | Potency [3] | Potency [4] | Potency [8] | Potency [9] | Potency [11] | Potency [12] | Potency [14] | Potency [15] | Potency [16] | Potency [17] | Potency [20] | Potency [18] | Potency [19]

Cc1cc(O)cc2c1O[C@](C)(CCC[C@H](C)CCC[C@H](C)CCCC(C)C)CC2
inactive: Potency [1] | Potency [2] | Potency [3] | Potency [4] | Potency [5] | Potency [6] | Potency [7] | Potency [8] | Potency [9] | Potency [10] | Potency [11] | Potency [12] | Potency [13] | Potency [14] | Potency [15] | Potency [16] | Potency [17] | Potency [18]

CN(Cc1cnc2nc(N)nc(N)c2n1)c1ccc(C(=O)N[C@@H](CCC(=O)O)C(=O)O)cc1
inactive: Potency [1] | Potency [2] | Potency [3] | Potency [4] | Potency [7] | Potency [15] | Potency [16] | Potency [17] | Potency [20] | Potency [18]

N=C(N)c1ccc2cc(OC(=O)c3ccc(N=C(N)N)cc3)ccc2c1
inactive: Potency [1] | Potency [2] | Potency [3] | Potency [4] | Potency [5] | Potency [6] | Potency [7] | Potency [8] | Potency [9] | Potency [10] | Potency [11] | Potency [12] | Potency [13] | Potency [14] | Potency [15] | Potency [16] | Potency [17] | Potency [20] | Potency [18] | Potency [19]

COc1ccc(OC)c(C(O)CNC(=O)CN)c1 (stereo unspecified)
inactive: Potency [1] | Potency [2] | Potency [3] | Potency [4] | Potency [9] | Potency [10] | Potency [11] | Potency [12] | Potency [13] | Potency [14] | Potency [15] | Potency [16] | Potency [17] | Potency [20] | Potency [18] | Potency [19]

CC1CCc2nccnc21 (stereo unspecified)
inactive: Potency [1] | Potency [2] | Potency [3] | Potency [4] | Potency [5] | Potency [6] | Potency [7] | Potency [8] | Potency [9] | Potency [10] | Potency [11] | Potency [12] | Potency [13] | Potency [14] | Potency [15] | Potency [16] | Potency [17] | Potency [20] | Potency [18] | Potency [19]

CCCCC(CC)COCC1CO1 (stereo unspecified)
inactive: Potency [1] | Potency [2] | Potency [3] | Potency [4] | Potency [7] | Potency [9] | Potency [11] | Potency [12] | Potency [13] | Potency [14] | Potency [15] | Potency [16] | Potency [17] | Potency [20] | Potency [18] | Potency [19]

O=C1OC2(c3ccccc31)c1cc(Br)c(O)c(Br)c1Oc1c2cc(Br)c(O)c1Br
active: Potency [3] 31.4 µM and 14.2 µM and 15.1 µM | Potency [4] 39.5 µM and 44.9 µM and 23.9 µM | Potency [12] 22.2 µM and 1.59 µM and 19 µM | Potency [14] 19.8 µM and 22.5 µM and 21.3 µM | Potency [17] 62 µM and 62.8 µM and 21.1 µM | Potency [18] 62 µM and 60.5 µM and 29.8 µM
inactive: Potency [1] | Potency [2] | Potency [9] | Potency [11] | Potency [13]
